# Screening results deposited in PubChem by several laboratories.
# Compounds with a hit are over-represented: about 2.2% of the library has one in this group of screens.
# NTR1 ag: activates human neurotensin receptor 1; P30989; NTR1-U2OS beta-arrestin-GFP spot imaging, agonist mode; activation, % at 20 µM; actives 0.17% (n = 330,000);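 active = activation at or above 40% of the spot to cytoplasm intensity ratio, with at least 20 cells analyzed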
# ANO1 activ: mouse TMEM16A channel activation, primary screen. Q8BHY3. HEK293 TMEM16A/YFP-H148Q/I152L, iodide quench fluorescence; stronger effect = lower value. B-score at 10 µM. actives 0.3% (n = 340,000). AID 623877;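 active = fluorescence-ratio B-score plate-corrected deviation score at least 3 library SD below zero, with starting fluorescence score within 5 deviations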;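 note: channel opened by trigger with iodide after compound preincubation; score built on the fluorescence ratio of max minus min over baseline; more negative score means more quench and so TMEM16A activation or potentiation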
# CHO-K1 Ca antag: counter-screen for M1 antagonists: effect in parental CHO-K1 cells | ATP-induced calcium, Fluo-8 fluorescence | inhibition, % at 3 µM | actives 0.6% (n = 360,000) | AID 602250;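 active = inhibition above a per-plate cutoff, the plate's mean sample inhibition plus 3 SD, cut at about 24% in these data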
# CHO-K1 Ca PAM: counter-screen for M1 PAMs: effect in parental CHO-K1 cells; actives 0.02% (n = 360,000); activation, % at 3 µM; AID 602247; ATP EC20, Fluo-8 calcium fluorescence; 0% at ATP EC20, 100% at ATP max;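 active = activation above the run cutoff, the mean activation of all test compounds plus 3 SD, cut at about 40% in these data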;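 note: peak over basal fluorescence ratio in a 140 s read after ATP addition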
# CHO-K1 Ca ag: M1 agonist counterscreen hit in parental CHO-K1 cells; Fluo-8 calcium fluorescence; scaled to maximal ATP response, vehicle zero; activation, % at 3 µM; actives 0.48% (n = 360,000); in the data active = activation above about 15%;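 note: untransfected CHO-K1 host cells lacking M1 receptor as counterscreen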
# TMEM16A inh: mouse TMEM16A channel inhibition, primary screen | Q8BHY3 | HEK293 TMEM16A/YFP iodide influx fluorescence, ionomycin | normalized B-score (activity score, 25-100; higher = stronger inhibition) at 10 µM | actives 1.2% (n = 310,000) | AID 588511;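 active = ratio plate-corrected score three or more library SD toward inhibition, starting fluorescence score within five deviations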;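 note: score derived from kinetic fluorescence span divided by baseline fluorescence per well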
# TMEM16A reconf: re-confirmation of mouse TMEM16A chloride channel inhibitors; HEK293 TMEM16A/YFP-H148Q, iodide quench fluorescence; ionomycin added to raise cell calcium; shares compounds with TMEM16A inh; inhibition, % at 10 µM; actives 39% (n = 2,300);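 active = mean duplicate percent inhibition, scaled so buffer wells are 0 and the reference blocker 100, over three buffer SD above buffer mean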
# HEK293 Ca mobil: counter-screen for TMEM16A inhibitors: effect on calcium mobilization; shares compounds with TMEM16A inh; TMEM16A/YFP HEK293, Fluo4 calcium mobilization; calcium response (% of ionomycin), % at 10 µM; actives 2% (n = 2,300); AID 652231;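 active = duplicate-averaged calcium signal over 20% of the ionomycin maximum, relative to buffer baseline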;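 note: each well's signal is peak minus trough fluorescence divided by its pre-addition baseline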
# Parental YFP cnt: acts in parental YFP-HEK293 cells lacking TMEM16A, counter-screen. shares compounds with TMEM16A inh. iodide YFP quench, ionomycin. YFP ratio F(max-min)/F0 at 10 µM. 2,300 tested, under 10 active;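 active = yellow fluorescent protein signal ratio exceeding the buffer control mean by over 5 SD of those controls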;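 note: ratio is mean of duplicate wells from kinetic YFP trace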
# ClC-1 inh: selectivity of TMEM16A inhibitors: inhibition of rat ClC-1 chloride channel; shares compounds with TMEM16A inh; CHO ClC-1-YFP, iodide influx fluorescence quench; iodide control reads 0, buffer control 100; ratio percent, % at 10 µM; 2,300 tested, under 10 active; AID 652236;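 active = duplicate-mean ratio percent above the mean of iodide-only control wells, which defines zero, plus 5 of their SD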;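 note: higher percent means stronger block of ClC-1 iodide influx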
# Target sequence (P35524 whole entry, looked up): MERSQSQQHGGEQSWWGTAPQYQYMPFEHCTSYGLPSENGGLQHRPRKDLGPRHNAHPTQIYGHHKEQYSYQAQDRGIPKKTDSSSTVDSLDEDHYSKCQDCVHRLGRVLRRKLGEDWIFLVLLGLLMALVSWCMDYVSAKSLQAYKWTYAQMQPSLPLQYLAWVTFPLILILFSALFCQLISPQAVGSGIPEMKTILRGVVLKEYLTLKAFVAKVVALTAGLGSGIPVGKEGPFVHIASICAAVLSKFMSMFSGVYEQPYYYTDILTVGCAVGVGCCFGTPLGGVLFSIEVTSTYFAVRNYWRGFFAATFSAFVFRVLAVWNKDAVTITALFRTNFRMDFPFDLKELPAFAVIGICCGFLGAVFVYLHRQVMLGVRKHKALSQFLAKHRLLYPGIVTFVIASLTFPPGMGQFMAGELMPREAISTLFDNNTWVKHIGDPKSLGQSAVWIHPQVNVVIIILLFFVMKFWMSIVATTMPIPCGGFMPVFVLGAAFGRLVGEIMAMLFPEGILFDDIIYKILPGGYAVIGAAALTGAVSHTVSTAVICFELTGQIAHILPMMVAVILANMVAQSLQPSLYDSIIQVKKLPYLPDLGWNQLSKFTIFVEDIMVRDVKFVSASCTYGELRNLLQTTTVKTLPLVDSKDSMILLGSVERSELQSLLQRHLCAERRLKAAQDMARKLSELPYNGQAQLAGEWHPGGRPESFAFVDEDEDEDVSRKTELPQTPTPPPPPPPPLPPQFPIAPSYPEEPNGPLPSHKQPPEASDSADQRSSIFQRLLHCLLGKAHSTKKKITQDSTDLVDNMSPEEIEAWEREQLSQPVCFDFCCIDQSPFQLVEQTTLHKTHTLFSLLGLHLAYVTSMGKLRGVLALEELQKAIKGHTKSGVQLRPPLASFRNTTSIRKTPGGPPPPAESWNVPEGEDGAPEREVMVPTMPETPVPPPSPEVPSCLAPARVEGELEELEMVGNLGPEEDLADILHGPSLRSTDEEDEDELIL
# A number is an active result; 0 = inactive; - = no result shown.
SMILES,NTR1 ag,ANO1 activ,CHO-K1 Ca antag,CHO-K1 Ca PAM,CHO-K1 Ca ag,TMEM16A inh,TMEM16A reconf,HEK293 Ca mobil,Parental YFP cnt,ClC-1 inh
CCN(CC)Cc1cc(Oc2ccc(O)c(CN(CC)CC)c2)ccc1O,-,-,0,0,0,-,-,-,-,-
CCCSc1ccc([C@H]2N[C@@](C)(C(=O)OC)[C@H]3C(=O)N(CC)C(=O)[C@@H]23)cc1,0,0,0,0,0,-,-,-,-,-
COc1cc(/C=C2\C(=N)N3N=C(S(C)(=O)=O)SC3=NC2=O)ccc1OCCOc1ccc(C)cc1,0,0,0,0,0,25,0,0,0,0
CC(=O)N1CCc2cc(S(=O)(=O)N3CCc4ccccc4C3)ccc21,0,0,0,0,0,0,-,-,-,-
c1ccc2c(c1)ncn2CCCOc1ccc2c(c1)CCC2,0,0,0,0,0,100,0,0,0,0
Fc1ccc(N2CCN(c3nc(-c4ccco4)cc(C(F)(F)F)n3)CC2)cc1,0,0,0,0,0,0,-,-,-,-
COCCn1c(-c2ccco2)csc1=Nc1cccnc1,0,0,0,0,0,0,-,-,-,-
c1ccc(-c2nc(-n3nc4ccccc4n3)nc3ccccc23)cc1,0,0,0,0,0,100,0,0,0,0
O=C(c1ccccc1F)N1CCCC(N2CCN(Cc3ccc4c(c3)OCO4)CC2)C1 (stereo not given),-,-,0,0,0,-,-,-,-,-
CC(C)(C)c1nnc2sc(SCC(=O)N3CCCc4ccccc43)nn2c1=O,0,0,0,0,0,0,-,-,-,-
CC(=O)c1ccc(N2CCN(C(=S)Nc3ccccc3)CC2)cc1,0,0,0,0,0,100,0,0,0,0
COC(=O)C(Cc1ccc(OC(=O)c2ccccc2Cl)cc1)N1Cc2ccccc2C1=O (stereo not given),0,0,0,0,0,100,0,0,0,0
O=C1CC[C@@H](C(=O)N2CSC[C@@H]2C(=O)Nc2cccc(C(F)(F)F)c2)N1,-,-,0,0,0,-,-,-,-,-
COc1cc(-c2cc3nc(NCc4cccc(Cl)c4)ccn3n2)cc(OC)c1OC,-,-,0,0,0,-,-,-,-,-
O=C(Nc1ccc(OCC(F)(F)C(F)F)c(C(F)(F)F)c1)c1ccccc1O,0,0,24.0,0,0,100,0,0,0,0
O=C(NC(=O)c1ccccc1O)c1ccc(C(F)(F)F)cc1,0,0,0,0,0,0,-,-,-,-
CCCCCOC(=O)CSc1nnc(-c2cc(OC)c(OC)c(OC)c2)o1,0,0,0,0,0,25,0,0,0,0
Clc1ccc(NC2=NCCC2)cc1Cl,0,0,0,0,0,0,0,0,0,0
O=C(Nc1cccnc1)c1ccc(CN2CCc3ccccc3C2)cc1,0,0,0,0,0,25,22%,0,0,0
COc1cc(C(=O)OCC(=O)N(C)C)cc(NC(=O)c2ccco2)c1OC,0,0,0,0,0,100,0,0,0,0
COc1ccccc1N1CCN(C(=O)CSc2ncccc2-c2nc3ccccc3[nH]2)CC1,0,0,0,0,0,0,-,-,-,-
CC(C)CCN(C(=S)Nc1cccc(C(F)(F)F)c1)C(C)c1ccccn1 (stereo not given),0,0,0,0,0,25,0,0,0,0
CCSc1nc(-c2ccccc2)c(C#N)c(=O)[nH]1,0,0,0,0,0,0,-,-,-,-
C[C@@H]1CC=C[C@@H]2[C@H]1C(=O)N(Cc1ccccc1)[C@H]2c1cccc(Br)c1,0,-,0,0,0,-,-,-,-,-
COc1cccc(CN(C)C(=O)COc2ccc(C(=O)c3ccc(Cl)cc3)cc2)c1OC,0,0,0,0,0,100,26.0%,0,0,0
